Measurements taken from PubChem BioAssay (EPA / NIEHS).
A structure can be active in one record and inactive in another. Activity calls are given as the source filed them. Rule for the calls: active = hit-call score of the fitted dose curve at least 0.9, where 1 is the maximum; inactive = score below 0.9.

Experiments:
[1] = target: Bile acid receptor (Homo sapiens) (UniProt Q96RI1); experiment: ATG_IR1_CIS: Attagene CIS-FACTORIAL HepG2 Assay for human Nuclear Receptor Subfamily 1 Group H Member 4 (NR1H4), IR1 submotif (AID 2282946); settings: IR1 reporter transcription, actives raise or lower the signal
How it was run: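 Fluorescence of capillary-separated, HpaI-digested RT-PCR reporter products gave IR1-element mRNA induction in HepG2 cells 24 h after dosing. Endogenous transcription factors drove the cis-regulated reporters; activity was fitted bidirectionally against DMSO.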

[2] = ATG_GRE_CIS: Attagene CIS-FACTORIAL HepG2 Assay for human Glucocorticoid Response Elements (GRE) (AID 2282947); settings: HepG2 GRE cis-reporter, Attagene multiplex mRNA; actives raise or lower the signal
How it was run: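 Read-out: fluorescent reporter-transcript fragments separated by capillary electrophoresis after RT-PCR. Transiently transfected HepG2 cells carrying cis-element-driven reporter units were dosed for 24 h; gain or loss of signal fitted against DMSO control.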

[3] = ATG_ISRE_CIS: Attagene CIS-FACTORIAL HepG2 Assay for human Interferon Regulatory Factor 1 (IRF1) binding to an Interferon-Stimulated Response Element (ISRE) (AID 2282948); settings: HepG2 ISRE cis-reporter (Attagene), mRNA transcription readout; actives raise or lower the signal
How it was run: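 Signal reflects induction or loss of ISRE-linked reporter mRNA in transiently transfected HepG2 cells after a 24 h treatment, detected by fluorescent RT-PCR fragments on capillary electrophoresis and normalised to DMSO.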

[4] = ATG_M_32_CIS: Attagene CIS-FACTORIAL HepG2 Assay for M32 Transcription Factor (Internal Marker) (AID 2282949); settings: HepG2 Attagene cis-factorial M32 reporter, mRNA; actives raise or lower the signal;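 note: background control marker of the multiplexed CIS panel rather than a real target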
How it was run: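 Transient MRTU transfection of HepG2; 24 h compound treatment; TriZol RNA, oligo(dT) RT, reporter PCR, 6-FAM primer extension, HpaI cut, CE. Gain/loss of signal vs DMSO.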

[5] = ATG_M_06_CIS: Attagene CIS-FACTORIAL HepG2 Assay for M06 Transcription Factor (Internal Marker) (AID 2282950); settings: HepG2 Attagene CIS-FACTORIAL M06 internal marker reporter; actives raise or lower the signal
How it was run: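 Serves as a background control readout. Transfected HepG2 exposed to compounds for 24 h, then reporter transcripts quantified by fluorescent RT-PCR and capillary electrophoresis. Both directions fitted against DMSO baseline.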

[6] = target: Hypoxia-inducible factor 1-alpha (Homo sapiens) (UniProt Q16665); experiment: ATG_HIF1a_CIS: Attagene CIS-FACTORIAL HepG2 Assay for human Hypoxia Inducible Factor 1 (HIF1A) (AID 2282951); settings: HepG2 Attagene cis-factorial HIF1a reporter transcription; actives raise or lower the signal
How it was run: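 HepG2, transient cis-reporter library, 24 h dosing. RNA → RT (oligo dT) → PCR → 6-FAM primer extension → HpaI → CE. Bidirectional curve fit vs DMSO.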

[7] = target: Hepatocyte nuclear factor 6 (Homo sapiens) (UniProt Q9UBC0); experiment: ATG_HNF6_CIS: Attagene CIS-FACTORIAL HepG2 Assay for human Hepatocyte Nuclear Factor 6 (HNF6) (AID 2282952); settings: HepG2 Attagene cis-factorial HNF6 reporter transcription; actives raise or lower the signal
How it was run: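 Using cis-element reporters in HepG2 liver cells, the assay tracks endogenous factor-driven transcription 24 h post-dosing. Signal comes from 6-FAM-labelled, HpaI-digested RT-PCR fragments, with gain or loss scored against DMSO.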

[8] = target: Heat shock factor protein 1 (Homo sapiens) (UniProt Q00613); experiment: ATG_HSE_CIS: Attagene CIS-FACTORIAL HepG2 Assay for human Heat Shock Transcription Factor 1 (HSE) (AID 2282953); settings: HepG2 HSE cis-reporter, Attagene RNA transcription; actives raise or lower the signal
How it was run: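 Endogenous transcription factor activity in transiently transfected HepG2, read as reporter mRNA by RT-PCR with fluorescent capillary electrophoresis after 24 h. Gain or loss of signal fitted versus DMSO baseline.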

[9] = ATG_PBREM_CIS: Attagene CIS-FACTORIAL HepG2 Assay for human Phenobarbital-responsive Enhancer Module (PBREM) (AID 2282955); settings: HepG2 PBREM cis-reporter, Attagene multiplexed transcription; actives raise or lower the signal
How it was run: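 HepG2, transient MRTU transfection, 24 h dosing; RNA → oligo(dT) RT → PCR → 6-FAM extension → HpaI → CE. Bidirectional fit vs DMSO.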

[10] = target: Paired box protein Pax-6 (Homo sapiens) (UniProt P26367); experiment: ATG_Pax6_CIS: Attagene CIS-FACTORIAL HepG2 Assay for human Paired Box 6 (PAX6) (AID 2282956); settings: HepG2 CIS-FACTORIAL PAX6 reporter transcription, RNA readout; actives raise or lower the signal
How it was run: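 Values derive from bidirectional curve fitting of reporter mRNA signal relative to DMSO. HepG2 cells bearing transfected cis-regulated MRTUs were exposed for 24 h; transcripts were read by RT-PCR and capillary electrophoresis.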

[11] = ATG_PXRE_CIS: Attagene CIS-FACTORIAL HepG2 Assay for human Pregnane X Receptor Element (PXRE) (AID 2282957); settings: HepG2 Attagene CIS-FACTORIAL PXRE reporter, mRNA; actives raise or lower the signal
How it was run: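 Using HepG2 transfected with multiple reporter transcription units, endogenous factor-driven transcription was scored as reporter mRNA after 24 h exposure.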

[12] = ATG_PPRE_CIS: Attagene CIS-FACTORIAL HepG2 Assay for human Peroxisome Proliferator-activated Response Element (PPRE) (AID 2282958); settings: HepG2 PPRE cis-element reporter, Attagene transcription factor profiling; actives raise or lower the signal
How it was run: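 Transcript-level reporter induction in transfected HepG2 cells after 24 h chemical exposure, quantified by fluorescence from RT-PCR products separated by capillary electrophoresis.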

[13] = ATG_Sox_CIS: Attagene CIS-FACTORIAL HepG2 Assay for human SRY-box transcription factor (SOX) (AID 2282960); settings: HepG2 Attagene cis-factorial SOX reporter, mRNA; actives raise or lower the signal
How it was run: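 Cells were transfected with reporter constructs under cis-regulatory promoters, then exposed to chemicals for 24 h. Reporter transcripts were quantified by fluorescence after RT-PCR and capillary electrophoresis; activity was fitted in both directions against DMSO.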

[14] = target: Transcription factor Sp1 (Homo sapiens) (UniProt P08047); experiment: ATG_Sp1_CIS: Attagene CIS-FACTORIAL HepG2 Assay for human Specificity Protein 1 (Sp1) (AID 2282961); settings: HepG2 Sp1 cis-reporter transcription, actives raise or lower the signal
How it was run: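 Measures mRNA induction of an Sp1-linked reporter in HepG2 cells 24 h post-dosing. Multiplexed reporters read by RT-PCR and capillary electrophoresis; DMSO serves as negative control and baseline.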

[15] = ATG_SREBP_CIS: Attagene CIS-FACTORIAL HepG2 Assay for human Sterol Regulatory Element Binding (SREBP) (AID 2282962); settings: HepG2 Attagene cis-factorial SREBP reporter, mRNA; actives raise or lower the signal
How it was run: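 Values derive from bidirectional curve fitting with DMSO as baseline. The underlying measurement is reporter mRNA from cis-element-regulated units in transiently transfected HepG2, quantified by RT-PCR and capillary electrophoresis after 24 h exposure.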

[16] = target: Signal transducer and activator of transcription 3 (Homo sapiens) (UniProt P40763); experiment: ATG_STAT3_CIS: Attagene CIS-FACTORIAL HepG2 Assay for human Signal Transducer and Activator of Transcription 3 (STAT3) (AID 2282963); settings: HepG2, Attagene cis-factorial STAT3 reporter transcription; actives raise or lower the signal
How it was run: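 Readout: fluorescent reporter mRNA fragments resolved by capillary electrophoresis. Setup: HepG2 transfected with MRTUs reporting endogenous transcription-factor activity, dosed 24 h. Gain or loss of signal fitted bidirectionally against DMSO control.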

[17] = ATG_TA_CIS: Attagene CIS-FACTORIAL HepG2 Assay for human TA Basal Promoter (AID 2282964); settings: HepG2 Attagene CIS-factorial TA basal promoter reporter; actives raise or lower the signal
How it was run: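 Background-control readout: TA basal promoter reporter mRNA, fitted in both directions relative to DMSO. Measured by RT-PCR and capillary electrophoresis 24 hours after treating HepG2 human liver cells transiently carrying multiplexed cis-regulated reporter constructs.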

[18] = ATG_RORE_CIS: Attagene CIS-FACTORIAL HepG2 Assay for human RAR-related Orphan Receptor Element (RORE) (AID 2282959); settings: HepG2 Attagene cis-factorial RORE reporter, mRNA; actives raise or lower the signal
How it was run: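 Multiplexed reporter assay measuring mRNA induction from a cis promoter element in transiently transfected HepG2 cells after 24 h treatment. Detection via RT-PCR and capillary electrophoresis fluorescence; DMSO serves as baseline.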

[19] = ATG_TCF_b_cat_CIS: Attagene CIS-FACTORIAL HepG2 Assay for human T-Cell-Factor with beta-catenin (TCF/b-cat) (AID 2282965); settings: HepG2 TCF/beta-catenin cis-reporter transcription, actives raise or lower the signal
How it was run: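 Cells of the HepG2 line carry transiently transfected reporter units whose promoters respond to endogenous factors. Twenty-four hours post-dosing, reporter mRNA induction is measured by fluorescent RT-PCR and capillary electrophoresis, with DMSO as baseline.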

[20] = ATG_MRE_CIS: Attagene CIS-FACTORIAL HepG2 Assay for human Metal Responsive Element (MRE) (AID 2282954); settings: HepG2 MRE cis-reporter transcription, Attagene multiplex; actives raise or lower the signal
How it was run: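 RT-PCR/capillary electrophoresis readout of reporter mRNA, 24 h post-dosing, in HepG2 cells transfected with multiplexed cis-regulated reporter constructs. Gain or loss of signal fitted bidirectionally against DMSO baseline.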

Measured: AC50

Transcription factor Sp1 (Homo sapiens), sequence (P08047 whole entry, looked up): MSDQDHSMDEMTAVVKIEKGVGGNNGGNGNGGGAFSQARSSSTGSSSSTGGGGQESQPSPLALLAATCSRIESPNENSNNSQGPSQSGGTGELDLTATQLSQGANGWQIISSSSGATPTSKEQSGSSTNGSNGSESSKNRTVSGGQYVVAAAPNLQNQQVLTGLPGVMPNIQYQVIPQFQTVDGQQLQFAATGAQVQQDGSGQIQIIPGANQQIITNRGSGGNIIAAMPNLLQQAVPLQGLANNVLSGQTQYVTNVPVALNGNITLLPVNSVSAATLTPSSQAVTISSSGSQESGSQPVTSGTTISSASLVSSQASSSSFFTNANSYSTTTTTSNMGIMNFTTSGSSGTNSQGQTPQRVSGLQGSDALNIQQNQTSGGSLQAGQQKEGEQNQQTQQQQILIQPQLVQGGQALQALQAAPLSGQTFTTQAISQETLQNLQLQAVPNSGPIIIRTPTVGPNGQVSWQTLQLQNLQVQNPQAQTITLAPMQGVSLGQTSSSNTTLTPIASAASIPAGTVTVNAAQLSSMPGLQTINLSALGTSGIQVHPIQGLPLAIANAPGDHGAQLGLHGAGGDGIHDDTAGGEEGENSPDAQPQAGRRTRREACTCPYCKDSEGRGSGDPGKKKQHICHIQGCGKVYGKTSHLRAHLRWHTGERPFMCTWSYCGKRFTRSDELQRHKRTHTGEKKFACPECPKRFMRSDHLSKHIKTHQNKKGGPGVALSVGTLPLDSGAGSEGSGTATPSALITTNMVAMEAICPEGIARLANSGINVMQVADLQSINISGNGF
Paired box protein Pax-6 (Homo sapiens), sequence (P26367 whole entry, looked up): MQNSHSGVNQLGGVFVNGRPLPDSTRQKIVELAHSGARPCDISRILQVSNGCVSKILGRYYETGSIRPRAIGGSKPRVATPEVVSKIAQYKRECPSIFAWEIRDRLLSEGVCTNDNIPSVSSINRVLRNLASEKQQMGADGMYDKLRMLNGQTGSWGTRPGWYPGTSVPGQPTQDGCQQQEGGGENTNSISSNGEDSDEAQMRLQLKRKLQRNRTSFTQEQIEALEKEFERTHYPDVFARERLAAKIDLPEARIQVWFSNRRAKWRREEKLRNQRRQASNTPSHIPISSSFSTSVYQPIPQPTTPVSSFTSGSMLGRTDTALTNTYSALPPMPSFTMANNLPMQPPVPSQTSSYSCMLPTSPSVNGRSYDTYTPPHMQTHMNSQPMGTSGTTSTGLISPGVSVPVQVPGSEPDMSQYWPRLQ
Hepatocyte nuclear factor 6 (Homo sapiens), sequence (Q9UBC0 whole entry, looked up, the tested form may be a part): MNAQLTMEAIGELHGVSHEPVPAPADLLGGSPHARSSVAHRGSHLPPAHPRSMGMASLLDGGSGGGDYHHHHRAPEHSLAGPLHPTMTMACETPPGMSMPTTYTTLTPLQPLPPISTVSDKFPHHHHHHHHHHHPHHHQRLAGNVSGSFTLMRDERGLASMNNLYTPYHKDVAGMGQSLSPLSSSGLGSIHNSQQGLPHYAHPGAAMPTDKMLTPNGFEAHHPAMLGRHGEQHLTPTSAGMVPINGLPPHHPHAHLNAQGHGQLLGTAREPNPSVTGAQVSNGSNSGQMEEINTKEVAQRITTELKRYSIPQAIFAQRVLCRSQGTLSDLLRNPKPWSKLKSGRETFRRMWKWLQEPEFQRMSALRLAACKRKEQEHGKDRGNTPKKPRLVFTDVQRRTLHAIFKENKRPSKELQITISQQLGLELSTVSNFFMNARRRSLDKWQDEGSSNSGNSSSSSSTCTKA
Heat shock factor protein 1 (Homo sapiens), sequence (Q00613 whole entry, looked up): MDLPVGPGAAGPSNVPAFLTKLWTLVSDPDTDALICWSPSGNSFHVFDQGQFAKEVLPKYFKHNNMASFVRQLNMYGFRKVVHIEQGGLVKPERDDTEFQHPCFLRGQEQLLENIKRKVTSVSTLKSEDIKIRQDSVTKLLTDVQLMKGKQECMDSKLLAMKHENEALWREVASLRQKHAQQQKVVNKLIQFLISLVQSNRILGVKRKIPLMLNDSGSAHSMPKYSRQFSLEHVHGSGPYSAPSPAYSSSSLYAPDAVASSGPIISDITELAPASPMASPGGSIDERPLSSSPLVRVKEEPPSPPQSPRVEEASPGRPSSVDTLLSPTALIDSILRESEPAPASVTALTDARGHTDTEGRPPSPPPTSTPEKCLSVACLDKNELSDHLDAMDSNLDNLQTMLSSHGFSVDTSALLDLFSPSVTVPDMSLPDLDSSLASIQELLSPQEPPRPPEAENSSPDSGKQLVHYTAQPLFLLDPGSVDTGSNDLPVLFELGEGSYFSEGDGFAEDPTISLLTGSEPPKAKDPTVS
Bile acid receptor (Homo sapiens), sequence (Q96RI1 whole entry, looked up): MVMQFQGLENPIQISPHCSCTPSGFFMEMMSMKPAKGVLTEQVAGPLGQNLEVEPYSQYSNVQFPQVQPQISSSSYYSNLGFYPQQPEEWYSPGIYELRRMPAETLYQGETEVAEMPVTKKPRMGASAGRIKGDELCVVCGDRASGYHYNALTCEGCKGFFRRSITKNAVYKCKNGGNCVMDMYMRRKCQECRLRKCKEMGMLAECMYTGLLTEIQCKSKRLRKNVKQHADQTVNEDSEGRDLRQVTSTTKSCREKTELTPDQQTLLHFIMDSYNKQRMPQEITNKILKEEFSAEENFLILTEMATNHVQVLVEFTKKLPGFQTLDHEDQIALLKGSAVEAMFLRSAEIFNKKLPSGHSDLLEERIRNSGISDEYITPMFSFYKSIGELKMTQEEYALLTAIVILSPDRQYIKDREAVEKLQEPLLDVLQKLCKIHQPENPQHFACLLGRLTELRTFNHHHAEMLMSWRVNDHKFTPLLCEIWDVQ
Signal transducer and activator of transcription 3 (Homo sapiens), sequence (P40763 whole entry, looked up, the tested form may be a part): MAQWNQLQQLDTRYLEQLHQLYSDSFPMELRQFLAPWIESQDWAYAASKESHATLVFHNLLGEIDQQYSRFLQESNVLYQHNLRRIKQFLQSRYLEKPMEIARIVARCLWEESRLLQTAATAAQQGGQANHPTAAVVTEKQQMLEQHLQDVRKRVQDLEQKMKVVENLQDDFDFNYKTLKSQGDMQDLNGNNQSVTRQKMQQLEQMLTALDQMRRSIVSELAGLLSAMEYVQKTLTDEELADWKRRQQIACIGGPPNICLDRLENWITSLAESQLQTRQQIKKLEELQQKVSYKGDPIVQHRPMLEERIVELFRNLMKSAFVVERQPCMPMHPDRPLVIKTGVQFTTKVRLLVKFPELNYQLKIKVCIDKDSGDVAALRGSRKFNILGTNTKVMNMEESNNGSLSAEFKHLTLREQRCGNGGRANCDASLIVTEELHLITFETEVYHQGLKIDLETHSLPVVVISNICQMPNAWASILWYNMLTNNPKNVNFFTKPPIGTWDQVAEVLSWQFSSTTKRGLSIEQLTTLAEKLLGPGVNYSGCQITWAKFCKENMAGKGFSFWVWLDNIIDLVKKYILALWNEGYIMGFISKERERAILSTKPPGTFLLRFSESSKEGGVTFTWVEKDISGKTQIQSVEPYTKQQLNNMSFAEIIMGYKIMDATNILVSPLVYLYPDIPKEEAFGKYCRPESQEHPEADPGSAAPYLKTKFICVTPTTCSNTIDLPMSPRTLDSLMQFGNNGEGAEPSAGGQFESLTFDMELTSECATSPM
Hypoxia-inducible factor 1-alpha (Homo sapiens), sequence (Q16665 whole entry, looked up): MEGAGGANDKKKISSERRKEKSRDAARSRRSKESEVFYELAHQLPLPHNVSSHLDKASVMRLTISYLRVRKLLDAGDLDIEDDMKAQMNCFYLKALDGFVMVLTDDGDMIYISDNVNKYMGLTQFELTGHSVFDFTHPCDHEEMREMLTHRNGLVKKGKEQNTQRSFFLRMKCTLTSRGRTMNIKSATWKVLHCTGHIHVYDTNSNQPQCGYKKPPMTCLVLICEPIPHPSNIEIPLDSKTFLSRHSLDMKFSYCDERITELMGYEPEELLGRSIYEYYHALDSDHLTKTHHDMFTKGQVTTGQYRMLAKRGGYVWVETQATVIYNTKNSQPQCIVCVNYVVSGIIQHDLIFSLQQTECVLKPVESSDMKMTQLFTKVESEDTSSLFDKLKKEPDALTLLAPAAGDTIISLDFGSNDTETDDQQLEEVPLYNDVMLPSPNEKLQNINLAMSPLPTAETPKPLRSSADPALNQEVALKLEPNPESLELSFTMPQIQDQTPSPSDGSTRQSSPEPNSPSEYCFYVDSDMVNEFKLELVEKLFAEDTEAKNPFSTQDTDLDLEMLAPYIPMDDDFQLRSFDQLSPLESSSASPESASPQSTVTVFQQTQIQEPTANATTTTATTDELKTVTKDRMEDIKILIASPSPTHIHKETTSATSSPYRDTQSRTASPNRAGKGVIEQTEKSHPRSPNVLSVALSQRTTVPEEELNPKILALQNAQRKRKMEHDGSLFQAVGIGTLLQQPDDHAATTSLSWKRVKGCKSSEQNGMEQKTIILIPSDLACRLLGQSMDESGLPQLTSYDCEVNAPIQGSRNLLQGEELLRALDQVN

CN(C)C(=O)C1(N2CCCCC2)CCN(CC[C@@]2(c3ccc(Cl)c(Cl)c3)CN(C(=O)c3ccccc3)CCO2)CC1
active: [6] 1010 nM | [11] 170 nM | [15] 436 nM
inactive: [1] | [2] | [3] | [4] | [5] | [7] | [8] | [9] | [10] | [12] | [13] | [14] | [16] | [17]

CCN(CC)C(=O)c1cc(S(=O)(=O)Cc2ccccc2)c(N2CCC(c3ccccc3)CC2)cc1N(CC)CCN(C)C
inactive: [1] | [2] | [3] | [4] | [5] | [7] | [8] | [9] | [10] | [12] | [18] | [13] | [14] | [16] | [17] | [19]
active: [6] 3700 nM | [11] 126 nM | [15] 926 nM

CCCOC(=O)c1cc(O)c(O)c(O)c1
inactive: [1] | [2] | [3] | [4] | [5] | [7] | [8] | [20] | [9] | [10] | [11] | [18] | [13] | [14] | [15] | [16] | [17] | [19]
active: [6] 65100 nM | [12] 21000 nM

C[C@]12CC[C@@H]3c4ccc(O)cc4CC[C@H]3[C@@H]1CCC2=O
inactive: [1] | [3] | [4] | [5] | [6] | [7] | [8] | [20] | [10] | [13] | [14] | [15] | [16] | [17] | [19]

CCN(Cc1cccc(S(=O)(=O)O)c1)c1ccc(C(=C2C=CC(=[N+](CC)Cc3cccc(S(=O)(=O)O)c3)C=C2)c2ccccc2S(=O)(=O)[O-])cc1
inactive: [1] | [3] | [4] | [5] | [6] | [7] | [8] | [9] | [10] | [11] | [12] | [18] | [13] | [14] | [15] | [16] | [17] | [19]

CN1C(=O)CC[C@H]1c1cccnc1
inactive: [3] | [4] | [5] | [7] | [8] | [9] | [10] | [11] | [13] | [14] | [15] | [16] | [17]

Cc1cccc2ccccc12
inactive: [1] | [3] | [4] | [5] | [6] | [7] | [8] | [20] | [9] | [10] | [11] | [12] | [18] | [13] | [14] | [15] | [16] | [17]

Cc1ncc(CO)c(CO)c1O
inactive: [1] | [3] | [4] | [5] | [7] | [8] | [10] | [11] | [12] | [13] | [14] | [15] | [16] | [17] | [19]

CCCCCCCCOc1ccc(C(=O)c2ccccc2)c(O)c1
inactive: [1] | [3] | [4] | [5] | [6] | [7] | [8] | [9] | [10] | [11] | [12] | [18] | [13] | [14] | [15] | [16] | [17] | [19]

Cc1cn([C@H]2C[C@H](N=[N+]=[N-])[C@@H](CO)O2)c(=O)[nH]c1=O
inactive: [1] | [2] | [3] | [4] | [5] | [7] | [8] | [20] | [10] | [11] | [12] | [13] | [14] | [15] | [16] | [17] | [19]

Oc1ccccc1
inactive: [1] | [3] | [4] | [5] | [6] | [7] | [20] | [9] | [10] | [11] | [12] | [13] | [14] | [15] | [16] | [17]

CCCCCCCCCC(=O)O
inactive: [2] | [3] | [4] | [5] | [6] | [7] | [8] | [20] | [10] | [11] | [13] | [14] | [15] | [16] | [17]
active: [11] 27400 nM | [15] 104000 nM

O=C=NCCCCCCN=C=O
inactive: [1] | [3] | [4] | [5] | [6] | [7] | [8] | [20] | [9] | [10] | [11] | [12] | [18] | [13] | [14] | [15] | [16] | [17]
